FBW7 activator = human FBW7 E3 ligase activation, primary screen. AID 1259310. normalized activity (activation), % at 26.1 µM. 0.13% of 650,000 active. Q969H0. AlphaScreen FBW7–phospho-cyclin E peptide binding, activator screen; in the data active means normalized activity above about 1.9%;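 further: purified mutant Fbw7 with reduced substrate affinity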
TEAD-YAP inh = TEAD-YAP interaction inhibition. HEK-TIYL cells, TEAD-Gal4/YAP UAS-luciferase luminescence. inhibition, % at 9.12 µM. 1.4% of 640,000 active. AID 1259422; in the data active means inhibition above about 32%;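 further: 0% = median of test compound wells and 100% = reference inhibitor wells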
GPR151 activ = activates the human receptor GPR151; Q8TDV0; PathHunter beta-arrestin GPR151 cells, luminescence; activation, % at 11.2 µM; 1% of 650,000 active; in the data active means activation above about 4.9%;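 further: 0% = median of compound wells and 100% = cells with positive control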
MITF primary = human MITF inhibition, primary screen. O75030. AlphaScreen MITF homodimerization, bead proximity signal. inhibition, % at 2.6 µM. 0.91% of 650,000 active. AID 1259374; in the data active means inhibition above about 50%;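 further: 0% = vehicle wells with protein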
Target sequence (O75030 whole entry, looked up): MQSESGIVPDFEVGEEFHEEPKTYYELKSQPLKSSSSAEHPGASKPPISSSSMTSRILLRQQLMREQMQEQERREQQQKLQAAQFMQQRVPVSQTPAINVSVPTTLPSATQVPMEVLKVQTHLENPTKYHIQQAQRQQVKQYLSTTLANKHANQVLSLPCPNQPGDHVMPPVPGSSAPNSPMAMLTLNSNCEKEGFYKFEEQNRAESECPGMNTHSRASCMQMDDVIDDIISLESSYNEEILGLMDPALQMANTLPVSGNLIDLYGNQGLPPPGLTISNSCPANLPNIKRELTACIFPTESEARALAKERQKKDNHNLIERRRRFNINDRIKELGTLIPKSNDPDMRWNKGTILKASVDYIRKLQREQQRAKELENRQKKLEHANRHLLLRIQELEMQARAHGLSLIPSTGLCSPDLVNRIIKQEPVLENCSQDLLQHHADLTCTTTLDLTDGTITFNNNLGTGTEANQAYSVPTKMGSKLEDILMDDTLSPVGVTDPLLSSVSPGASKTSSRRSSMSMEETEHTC
MITF confirm = confirmation of human MITF inhibitors; shares compounds with MITF primary; AlphaScreen MITF homodimerization, biotin/His-MITF beads; inhibition, % at 2.6 µM; 16% of 4,700 active; AID 1259372;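 active means inhibition above a cutoff derived from the DMSO control wells, cut at about 28% in these data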;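 further: 0% = MITF dimer wells with DMSO only; inhibitors lower the bead chemiluminescence by keeping MITF from dimerizing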
AS interf ctr = AlphaScreen optical interference, counter-screen; 7.6% of 4,700 active; inhibition, % at 2.6 µM; LysRS AlphaScreen counterscreen, signal interference, triplicate; shares compounds with MITF primary;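 active means inhibition above a cutoff derived from the DMSO control wells, cut at about 30% in these data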
GPR151 conf act = confirmation of human GPR151 activators; shares compounds with GPR151 activ; GPR151 PathHunter beta-arrestin cells, luminescence, 90 min; % of EA-reagent control over plate median; activation, % at 11.2 µM; 6,700 tested, under 10 active; AID 1508609;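 active means mean percent activation across replicates above the confirmation screen cutoff of 4.91%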
GPR119 counter = counter-screen for GPR151 activators: effect on human GPR119; activation, % at 11.2 µM; AID 1508611; 0.3% of 6,700 active; shares compounds with GPR151 activ; GPR119 PathHunter beta-arrestin cells, luminescence, 90 min; 0 = compound-well median, 100 = enzyme-acceptor control;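 active means mean percent activation in the counterscreen above 29.09%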;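 further: counterscreen on off-target GPR119 to flag nonselective hits from the GPR151 activator screen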
* hit, by the source's call; . = no result shown. In the library only some 3.5% were active in any assay of this set; here they are far more common.

SMILES	FBW7 activator	TEAD-YAP inh	GPR151 activ	MITF primary	GPR151 conf act	GPR119 counter	others
O=C(NC1CC1)c1ccc(-c2nc(NCCOc3ccccc3)c3ncn(-c4ccccc4)c3n2)cc1	0	-2	2	4	.	.
O=[N+]([O-])c1ccc(CSC2=NCCN2)cc1	0	20	7.2*	-3	0	-6
O=C(O)C1CSC(c2ccsc2)N1 (stereo not given)	1	2	5.3*	23	0	-2
CCOC(=O)c1ccc(NC(=O)CN2C(=O)CSCC2=O)cc1	0	11	3	-4	.	.
Cc1ccc(-n2c(-c3ccncc3)n[nH]c2=S)cc1	0	11	-1	-5	.	.
Brc1ccccc1CN1CCN(Cc2c[nH]c3ccccc23)CC1	0	4	0	59*	.	.	MITF confirm=-5;AS interf ctr=-4
COc1ccccc1NC(=O)N1c2ccccc2CC1C(N)=O (stereo not given)	1	13	1	21	.	.
COc1ccc2nc(NC(=O)c3cc(Br)ccc3Cl)sc2c1	0	-18	-1	1	.	.
CCN1CCN(CCOc2ccc(I)cc2)CC1	0	0	0	64*	.	.	MITF confirm=13;AS interf ctr=16
CC(C)CC(=O)N1CCN(Cc2cccc(C(F)(F)F)c2)CC1	0	19	0	56*	.	.	MITF confirm=-11;AS interf ctr=-8
COc1cc(C(=O)Nc2nnc(-c3ccccc3Cl)s2)cc(OC)c1OC	0	3	-1	8	.	.
Fc1ccccc1C1CCN(Cc2nnnn2C2CCCC2)CC1	0	5	0	33	.	.
COc1ccc(C(=O)Nc2c(-c3ccc(F)cc3)nc3ccccn23)cc1OC	0	4	0	5	.	.
Cc1c(F)cccc1NC(=O)CCc1ccccc1	0	-5	-1	-12	.	.
CCN1C(=O)/C(=C/c2cc(OC)c(OC)cc2C)N(C)C1=S	0	-10	-2	14	.	.
CCOc1ccc(CN2CCN(C(=O)c3ccccc3OC)CC2)cc1	0	31	1	57*	.	.	MITF confirm=4;AS interf ctr=16
CCCNC(=O)c1cc(-c2ccc(Br)cc2)on1	0	-50	-1	-19	.	.
CC(=O)Nc1cccc(NC(=O)CSc2ccc(-c3nc4cc(C)c(C)cc4[nH]3)cn2)c1	0	-45	-1	-13	.	.
COCCNC(=O)c1c(N)n(CCc2ccc(OC)c(OC)c2)c2nc3ccccc3nc12	1	10	10*	8	1	-1
O=C(Cc1ccccn1)N1CCc2c([nH]c3ccccc23)C1c1ccccn1 (stereo not given)	0	7	2	-6	.	.
COc1ccc2ccccc2c1/C=C(\C#N)c1ccccn1	0	-10	5.2*	0	0	10
CC(=O)C1=C(C)NC(SCC=C(C)C)=C(C#N)C1C1C=CC(Cl)C=C1 (stereo not given)	0	-3	5.4*	-7	1	-13
CCCCCc1nc2ccc([N+](=O)[O-])cc2[nH]1	0	-25	1	0	.	.
CCCCC(C(=O)OC)N1C(=O)c2cc(Cl)c(Cl)cc2C1=O (stereo not given)	0	-1	7.6*	-2	0	5
CCC1CCC(NCc2ccc(OC)cc2)CC1 (stereo not given)	0	1	0	-24	.	.
SMILES	FBW7 activator	TEAD-YAP inh	GPR151 activ	MITF primary	GPR151 conf act	GPR119 counter	others
CNC(=S)N1N=C(c2ccc(Br)cc2)CC1c1ccccc1OC (stereo not given)	0	-1	2	8	.	.
CC1(C)CC(=O)C2=C(C1)Nc1ccccc1NC2c1cccc(F)c1 (stereo not given)	0	11	-1	4	.	.
c1coc(CN2CCN(C3CCCCCC3)CC2)c1	0	12	1	74*	.	.	MITF confirm=0;AS interf ctr=5
CC1CN(CCCOc2cc(Cl)ccc2Cl)CC(C)O1 (stereo not given)	0	2	8.0*	67*	0	-9	MITF confirm=2;AS interf ctr=15
Cc1cc(C)c2oc(-c3cccc(NC(=O)c4ccc([N+](=O)[O-])o4)c3)nc2c1	0	16	0	3	.	.
COc1ccc(NC(=O)CCNc2c(N3CCCC3)c(=O)c2=O)cc1	1	14	6.1*	14	0	-5
CC(C)(C)NC(=O)COC(=O)Cc1ccc(Cl)cc1	0	-2	0	116*	.	.	MITF confirm=16;AS interf ctr=0
CCOC(=O)C1=C(C)NC(C)=C(C(=O)OCC)C1c1ccc(Cl)c(Cl)c1	0	0	-1	1	.	.
COc1cc(/C=C2\C(=O)ON=C2c2ccccc2)cc(OC)c1OC	0	-7	0	13	.	.
COc1ccc([N+](=O)[O-])cc1NC1CCCCC1C (stereo not given)	0	5	5.7*	50	0	1
CCOCCCNC(=O)CCc1nnc2ccc(N3CCN(C)CC3)nn12	0	1	1	4	.	.
CC(C)(C)c1ccc(C(=O)CCl)cc1	0	-12	1	4	.	.
CCOc1ccccc1C(=O)Oc1coc(CSc2nc(C)cs2)cc1=O	0	2	1	-15	.	.
CSc1cccc(CN2CCN(Cc3ccccc3F)C(CCO)C2)c1 (stereo not given)	0	-1	13*	13	1	-3
CC(O)c1nc2ccccc2n1CCOc1ccccc1F (stereo not given)	0	-6	5.1*	-3	1	3
O=C(CN1CCN(C2CCCCC2)CC1)Nc1ccc(C(=O)N2CCOCC2)cc1	1	-1	-1	56*	.	.	MITF confirm=10;AS interf ctr=13
CC1CCCCN1CCCn1c(=S)[nH]c2ncccc2c1=O (stereo not given)	0	3	-1	-6	.	.
Cn1c(=O)c2c(SCC(=O)c3ccccc3)nc(-c3ccccc3F)nc2n(C)c1=O	0	-9	1	1	.	.
CCCCC(=O)N1CCCC(c2nc3c(nnn3Cc3ccccc3)c(=O)[nH]2)C1 (stereo not given)	0	5	1	10	.	.
Cc1nn2cnc3sc4c(c3c2nc1=O)CCC(C(C)(C)C)C4 (stereo not given)	0	-8	7.0*	-1	0	-4
C=CCNC(=S)NNc1nc(N2CCCC2)nc(N2CCCC2)n1	0	7	0	3	.	.

Source: PubChem (The Scripps Research Institute Molecular Screening Center)
